The full data set covers some 7,900 targets. This sample favours those with a hit. About 0.6% of all pairs of compound and target were hits. Unmarked numbers belong to inactive results.
What was measured:
Test in all cases: log2 fold change, soluble protein after heating vs DMSO (PISA); higher = thermal stabilisation; K562 cells, 10 uM, 30 min; active = over 0.2 and 3.5 SD of the protein, either way, in both replicates (recomputed)
[1] = compound: CC1=C(C=C(C=C1)NC(=O)C2=CC(=CC=C2)C(C)(C)C#N)NC3=CC4=C(C=C3)N=CN(C4=O)C
Procedure, shortened: (§1)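 Thermal stability values are relative to control samples and come from duplicates. They are expressed as log2 fold changes. For measurement, K562 cells (2×10^6 cells/mL) received 10 μM compound for 30 min, and aliquots were heated for 3 min over 48°C-58°C, pooled, and extracted at 4°C in PBS with 0.5% NP-40. Soluble protein, the supernatant after 21,000xg for 90 min, was quantified by TMTpro 16plex LC-MS/MS with equalised channel sums.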

[2] = compound: CC1=C(C=C(C=C1)NC(=O)C2=CC(=CC=C2)N(C)C)NC(=O)C3=CC=C(C=C3)O
Procedure, shortened: as §1

[3] = compound: CC1=CC=C(C=C1)SC2=C3C=C(SC3=CN=C2)C(=O)N
Procedure, shortened: as §1

[4] = compound: CC1=NC(=CC=C1)C2=C(N=C(N2)C(C)(C)C)C3=CC4=NC=CN=C4C=C3
Procedure, shortened: as §1

Nexturastat A = compound: CCCCN(Cc1ccc(C(=O)NO)cc1)C(=O)Nc1ccccc1 [Nexturastat A]
Procedure, shortened: as §1

vemurafenib = compound: CCCS(=O)(=O)Nc1ccc(F)c(C(=O)c2c[nH]c3ncc(-c4ccc(Cl)cc4)cc23)c1F [vemurafenib]
Procedure, shortened: as §1

[5] = compound: CCCS(=O)(=O)Nc1ccc(F)c(C(=O)c2c[nH]c3ncc(Cl)cc23)c1F
Procedure, shortened: as §1

[6] = compound: CCCc1cc(C)[nH]c(=O)c1CNC(=O)c1cc(-c2ccnc(N3CCN(C)CC3)c2)cc2c1cnn2C(C)C
Procedure, shortened: as §1

givinostat = compound: CCN(CC)Cc1ccc2cc(COC(=O)Nc3ccc(C(=O)NO)cc3)ccc2c1 [givinostat]
Procedure, shortened: as §1

barasertib = compound: CCN(CCCOc1ccc2c(Nc3cc(CC(=O)Nc4cccc(F)c4)[nH]n3)ncnc2c1)CCOP(=O)(O)O [barasertib]
Procedure, shortened: as §1

[7] = compound: CC[C@@H]1C(=O)N(C)c2cnc(Nc3ccc(C(=O)NC4CCN(C)CC4)cc3OC)nc2N1C1CCCC1
Procedure, shortened: as §1

volasertib = compound: CC[C@@H]1C(=O)N(C)c2cnc(Nc3ccc(C(=O)N[C@H]4CC[C@H](N5CCN(CC6CC6)CC5)CC4)cc3OC)nc2N1C(C)C [volasertib]
Procedure, shortened: as §1

[8] = compound: CC[C@H](C)N1C=C(C2=C(C=C(C=C21)C3=CN=C(C=C3)N4CCNCC4)C(=O)NCC5=C(C=C(NC5=O)C)C)C
Procedure, shortened: as §1

epoxomicin = compound: CC[C@H](C)[C@@H](C(=O)N[C@@H]([C@@H](C)O)C(=O)N[C@@H](CC(C)C)C(=O)[C@]1(CO1)C)NC(=O)[C@H]([C@@H](C)CC)N(C)C(=O)C [epoxomicin]
Procedure, shortened: as §1

[9] = compound: CCn1c(C(=O)N(C2CC2)C2CC2)cc2c3c(ncn3C)c(Nc3cc(C)n(C)n3)nc21
Procedure, shortened: as §1

[10] = compound: CCn1cc(-c2ccnc3[nH]c(-c4cccc(CN(C)C)c4)cc23)c(-c2ccc(NC(=O)N(C)C)cc2)n1
Procedure, shortened: as §1

[11] = compound: CN(C)CC(=O)Nc1ccc2[nH]c(=O)c3ccccc3c2c1
Procedure, shortened: as §1

rosiglitazone = compound: CN(CCOC1=CC=C(C=C1)C[C@H]2C(=O)NC(=O)S2)C3=CC=CC=N3 (racemic) [rosiglitazone]
Procedure, shortened: as §1

[12] = compound: CN1C2=C(C3=C1C(=O)N(N=C3)CC4=CC(=CC=C4)N)SC(=C2)S(=O)C
Procedure, shortened: as §1

[13] = compound: CN1CCC(CNc2ccc3ncc(-c4cccc(OC(F)(F)F)c4)n3n2)CC1
Procedure, shortened: as §1

Chain of UniProt P60033 (P60033 whole entry, looked up): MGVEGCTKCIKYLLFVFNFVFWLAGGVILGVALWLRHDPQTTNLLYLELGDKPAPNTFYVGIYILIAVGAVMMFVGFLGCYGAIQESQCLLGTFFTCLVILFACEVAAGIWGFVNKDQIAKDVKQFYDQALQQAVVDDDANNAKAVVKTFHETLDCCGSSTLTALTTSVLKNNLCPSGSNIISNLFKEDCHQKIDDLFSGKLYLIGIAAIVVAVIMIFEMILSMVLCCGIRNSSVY
Chain of UniProt P48509 (P48509 whole entry, looked up): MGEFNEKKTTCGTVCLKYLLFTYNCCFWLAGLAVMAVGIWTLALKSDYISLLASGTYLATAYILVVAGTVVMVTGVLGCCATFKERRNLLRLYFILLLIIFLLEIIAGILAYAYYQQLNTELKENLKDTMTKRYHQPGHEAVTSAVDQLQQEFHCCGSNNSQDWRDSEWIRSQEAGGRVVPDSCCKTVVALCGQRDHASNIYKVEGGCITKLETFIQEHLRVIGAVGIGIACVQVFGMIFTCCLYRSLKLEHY
Chain of UniProt O95319 (O95319 whole entry, looked up): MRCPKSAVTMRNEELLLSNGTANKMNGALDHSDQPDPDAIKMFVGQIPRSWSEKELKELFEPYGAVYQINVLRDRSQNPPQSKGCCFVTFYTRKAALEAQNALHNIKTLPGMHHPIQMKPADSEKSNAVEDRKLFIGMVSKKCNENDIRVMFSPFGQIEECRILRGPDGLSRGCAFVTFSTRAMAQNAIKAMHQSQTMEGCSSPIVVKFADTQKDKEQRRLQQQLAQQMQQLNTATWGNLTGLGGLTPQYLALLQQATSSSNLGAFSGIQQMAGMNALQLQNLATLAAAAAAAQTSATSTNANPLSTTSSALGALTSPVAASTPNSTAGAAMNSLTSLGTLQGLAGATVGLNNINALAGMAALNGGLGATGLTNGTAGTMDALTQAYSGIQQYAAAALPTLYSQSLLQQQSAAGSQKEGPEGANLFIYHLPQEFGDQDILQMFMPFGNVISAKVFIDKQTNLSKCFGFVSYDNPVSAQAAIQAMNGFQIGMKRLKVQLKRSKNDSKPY
Chain of UniProt P83916 (P83916 whole entry, looked up): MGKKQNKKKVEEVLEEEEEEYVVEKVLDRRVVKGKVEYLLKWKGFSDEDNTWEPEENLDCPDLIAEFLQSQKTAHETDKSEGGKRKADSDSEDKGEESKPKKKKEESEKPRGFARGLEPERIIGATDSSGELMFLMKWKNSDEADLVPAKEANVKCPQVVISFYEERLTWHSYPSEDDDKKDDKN
Chain of UniProt Q16740 (Q16740 whole entry, looked up): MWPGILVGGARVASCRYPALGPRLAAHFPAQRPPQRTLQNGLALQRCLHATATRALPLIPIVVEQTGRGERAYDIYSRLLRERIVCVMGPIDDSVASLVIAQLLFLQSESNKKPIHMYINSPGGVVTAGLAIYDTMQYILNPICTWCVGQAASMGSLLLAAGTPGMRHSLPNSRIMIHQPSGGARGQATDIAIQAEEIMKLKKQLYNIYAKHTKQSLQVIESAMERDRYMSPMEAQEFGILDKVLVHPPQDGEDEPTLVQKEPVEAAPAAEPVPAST
Chain of UniProt P67870 (P67870 whole entry, looked up): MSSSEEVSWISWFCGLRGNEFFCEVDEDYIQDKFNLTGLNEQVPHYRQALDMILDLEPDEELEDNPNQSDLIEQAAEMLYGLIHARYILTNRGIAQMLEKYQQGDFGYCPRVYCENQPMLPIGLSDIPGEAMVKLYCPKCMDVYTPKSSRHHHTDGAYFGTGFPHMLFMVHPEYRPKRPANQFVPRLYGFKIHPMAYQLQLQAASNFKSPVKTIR
Chain of UniProt P51790 (P51790 whole entry, looked up): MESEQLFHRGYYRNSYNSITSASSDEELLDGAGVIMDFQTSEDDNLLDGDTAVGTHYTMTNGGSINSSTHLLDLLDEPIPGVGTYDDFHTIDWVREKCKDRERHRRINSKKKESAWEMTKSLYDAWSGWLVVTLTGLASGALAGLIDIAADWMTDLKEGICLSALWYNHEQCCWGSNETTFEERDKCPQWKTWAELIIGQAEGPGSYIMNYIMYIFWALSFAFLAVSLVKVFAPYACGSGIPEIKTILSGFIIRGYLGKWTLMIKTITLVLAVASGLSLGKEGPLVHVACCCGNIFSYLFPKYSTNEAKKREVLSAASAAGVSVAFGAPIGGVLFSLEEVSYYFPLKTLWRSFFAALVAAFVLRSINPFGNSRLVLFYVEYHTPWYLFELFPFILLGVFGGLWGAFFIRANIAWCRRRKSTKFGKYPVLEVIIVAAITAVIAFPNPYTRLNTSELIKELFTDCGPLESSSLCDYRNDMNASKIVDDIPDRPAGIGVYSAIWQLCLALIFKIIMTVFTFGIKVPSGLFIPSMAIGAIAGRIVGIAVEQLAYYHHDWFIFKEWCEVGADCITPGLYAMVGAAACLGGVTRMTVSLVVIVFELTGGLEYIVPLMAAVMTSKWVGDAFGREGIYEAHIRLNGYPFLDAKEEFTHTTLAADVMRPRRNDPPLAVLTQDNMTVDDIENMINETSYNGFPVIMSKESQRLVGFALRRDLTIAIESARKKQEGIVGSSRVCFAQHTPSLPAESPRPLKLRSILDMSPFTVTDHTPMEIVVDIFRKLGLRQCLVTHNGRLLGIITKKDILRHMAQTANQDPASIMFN
Chain of UniProt P41240 (P41240 whole entry, looked up): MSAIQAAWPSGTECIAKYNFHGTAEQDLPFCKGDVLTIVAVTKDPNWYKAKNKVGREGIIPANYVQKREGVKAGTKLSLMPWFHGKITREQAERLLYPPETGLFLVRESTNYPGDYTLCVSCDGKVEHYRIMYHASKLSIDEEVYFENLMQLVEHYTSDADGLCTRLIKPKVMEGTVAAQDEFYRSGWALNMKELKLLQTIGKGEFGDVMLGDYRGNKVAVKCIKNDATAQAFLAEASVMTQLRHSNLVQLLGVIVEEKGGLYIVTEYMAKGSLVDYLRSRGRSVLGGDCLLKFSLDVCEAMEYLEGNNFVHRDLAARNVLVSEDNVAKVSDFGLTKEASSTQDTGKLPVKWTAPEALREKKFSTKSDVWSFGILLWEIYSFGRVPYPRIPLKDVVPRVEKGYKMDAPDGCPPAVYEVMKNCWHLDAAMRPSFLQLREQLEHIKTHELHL
Chain of UniProt Q5RI15 (Q5RI15 whole entry, looked up): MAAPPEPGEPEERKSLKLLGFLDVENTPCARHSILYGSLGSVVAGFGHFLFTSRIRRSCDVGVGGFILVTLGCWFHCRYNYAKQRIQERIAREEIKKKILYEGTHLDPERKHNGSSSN
Chain of UniProt P21127 (P21127 whole entry, looked up): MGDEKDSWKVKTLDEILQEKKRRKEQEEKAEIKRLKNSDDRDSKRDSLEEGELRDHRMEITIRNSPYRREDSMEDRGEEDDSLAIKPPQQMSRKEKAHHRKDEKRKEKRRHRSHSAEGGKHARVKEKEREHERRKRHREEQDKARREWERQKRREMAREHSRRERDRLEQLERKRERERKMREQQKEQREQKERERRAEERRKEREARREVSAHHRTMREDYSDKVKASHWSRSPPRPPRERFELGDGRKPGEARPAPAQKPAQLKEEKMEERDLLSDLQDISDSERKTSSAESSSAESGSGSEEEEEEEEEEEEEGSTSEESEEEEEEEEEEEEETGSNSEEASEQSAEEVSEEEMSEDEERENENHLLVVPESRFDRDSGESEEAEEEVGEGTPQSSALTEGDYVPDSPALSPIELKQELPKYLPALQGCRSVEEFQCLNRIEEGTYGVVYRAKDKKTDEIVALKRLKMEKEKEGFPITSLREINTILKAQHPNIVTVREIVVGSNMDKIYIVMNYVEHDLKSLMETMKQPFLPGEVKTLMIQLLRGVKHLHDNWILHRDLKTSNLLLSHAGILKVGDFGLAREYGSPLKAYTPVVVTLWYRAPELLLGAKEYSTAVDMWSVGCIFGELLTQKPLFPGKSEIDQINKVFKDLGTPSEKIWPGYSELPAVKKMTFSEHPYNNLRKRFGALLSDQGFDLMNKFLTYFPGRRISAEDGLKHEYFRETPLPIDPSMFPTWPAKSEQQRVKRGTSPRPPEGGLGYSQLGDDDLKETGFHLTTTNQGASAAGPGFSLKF
Chain of UniProt Q00534 (Q00534 whole entry, looked up): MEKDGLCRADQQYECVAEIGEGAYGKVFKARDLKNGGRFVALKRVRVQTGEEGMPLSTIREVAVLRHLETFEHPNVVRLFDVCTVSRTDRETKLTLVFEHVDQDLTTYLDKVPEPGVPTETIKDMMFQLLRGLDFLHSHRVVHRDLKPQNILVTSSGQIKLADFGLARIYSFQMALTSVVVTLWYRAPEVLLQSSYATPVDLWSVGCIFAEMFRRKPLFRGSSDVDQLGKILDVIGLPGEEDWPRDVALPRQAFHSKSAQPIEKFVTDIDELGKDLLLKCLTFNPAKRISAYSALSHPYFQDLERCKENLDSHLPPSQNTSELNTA
Chain of UniProt Q13137 (Q13137 whole entry, looked up): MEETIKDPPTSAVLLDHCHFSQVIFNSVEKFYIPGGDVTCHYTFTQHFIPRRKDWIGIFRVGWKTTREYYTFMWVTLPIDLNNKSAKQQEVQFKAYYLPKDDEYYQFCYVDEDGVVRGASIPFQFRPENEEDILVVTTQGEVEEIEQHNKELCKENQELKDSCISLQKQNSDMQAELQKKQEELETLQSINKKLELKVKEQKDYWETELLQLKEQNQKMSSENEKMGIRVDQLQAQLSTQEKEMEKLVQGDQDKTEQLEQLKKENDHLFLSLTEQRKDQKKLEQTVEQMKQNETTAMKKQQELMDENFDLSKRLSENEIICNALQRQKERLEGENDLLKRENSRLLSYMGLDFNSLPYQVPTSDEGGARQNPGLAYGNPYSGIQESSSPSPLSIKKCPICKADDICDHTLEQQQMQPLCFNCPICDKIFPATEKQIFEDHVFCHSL

Target | log2 fold change [1] | log2 fold change [2] | log2 fold change [3] | log2 fold change [4] | log2 fold change (Nexturastat A) | log2 fold change (vemurafenib) | log2 fold change [5] | log2 fold change [6] | log2 fold change (givinostat) | log2 fold change (barasertib) | log2 fold change [7] | log2 fold change (volasertib) | log2 fold change [8] | log2 fold change (epoxomicin) | log2 fold change [9] | log2 fold change [10] | log2 fold change [11] | log2 fold change (rosiglitazone) | log2 fold change [12] | log2 fold change [13]
COX20 isoform 2 (UniProt Q5RI15) | 0.035 | -0.041 | 0.102 | 0.036 | -0.038 | -0.036 | -0.041 | 0.069 | -0.04 | -0.03 | -0.019 | 0.077 | -0.01 | 0 | 0.004 | 0.294 (active) | -0.038 | 0.005 | 0.002 | 0.081
CDK12 (UniProt Q9NYV4) | 0.049 | -0.001 | -0.079 | -0.077 | 0.278 | -0.047 | -0.002 | 0.104 | 0.026 | -0.083 | 0.147 | 0.237 | 0.016 | -0.363 | -0.005 | 0.041 | -0.027 | -0.101 | 0.392 | -0.102
CALCOCO2 isoform 4 (UniProt Q13137) | -0.005 | -0.008 | 0.006 | 0.012 | 0.019 | 0.012 | -0.037 | -0.052 | 0 | 0.022 | -0.634 (active) | -0.471 (active) | -0.024 | 0.035 | 0.089 | 0.059 | 0.01 | 0 | 0.055 | -0.149
CSNK2A1 (UniProt P68400) | -0.047 | -0.004 | -0.044 | 0.025 | 0.034 | 0.006 | 0.008 | -0.018 | -0.003 | -0.024 | 0.007 | 0.04 | 0.002 | -0.012 | 0.003 | -0.117 | -0.007 | 0.024 | -0.04 | -0.233
CD81 (UniProt P60033) | 0.039 | 0.112 | 0.069 | 0.054 | -0.027 | 0.156 | -0.08 | -0.06 | 0.016 | -0.008 | 0.393 (active) | 0.193 | -0.06 | 0.013 | 0.058 | -0.226 | 0.098 | 0.013 | -0.139 | 0.145
CDK5RAP3 isoform 4 (UniProt Q96JB5) | 0.018 | -0.035 | 0.008 | 0.015 | 0.051 | 0.044 | 0.077 | -0.015 | 0.109 | 0.029 | -0.056 | -0.296 (active) | 0 | 0.021 | -0.044 | -0.007 | 0.033 | 0.055 | -0.024 | -0.002
CSNK2B (UniProt P67870) | -0.019 | 0.021 | -0.032 | 0.066 | -0.021 | 0.026 | 0.016 | -0.034 | -0.03 | -0.008 | -0.029 | 0.009 | 0.043 | 0.019 | 0.001 | -0.051 | 0.027 | 0.034 | -0.048 | -0.176
CDK6 (UniProt Q00534) | -0.037 | 0.01 | 0.044 | 0 | 0.032 | 0.002 | -0.024 | -0.027 | -0.019 | -0.018 | -0.027 | -0.03 | 0.007 | 0.088 | 0.043 | 0.014 | 0.007 | 0.011 | 0.062 | -0.1
CD151 (UniProt P48509) | -0.125 | -0.057 | -0.002 | 0.027 | -0.159 | -0.103 | 0 | -0.21 | 0.018 | -0.052 | 0.277 (active) | 0.157 | -0.068 | 0.041 | -0.011 | -0.058 | 0 | 0.017 | -0.095 | 0.248
CBX1 (UniProt P83916) | 0.049 | -0.005 | 0.04 | 0.318 (active) | -0.026 | 0.07 | 0.057 | -0.011 | -0.042 | -0.009 | 0.001 | -0.119 | 0.103 | -0.022 | -0.007 | -0.037 | -0.013 | 0.009 | 0.028 | -0.014
CSK (UniProt P41240) | 0.325 (active) | -0.091 | -0.01 | 0.019 | -0.046 | 0.072 | 0.054 | 0.034 | 0.035 | 0.004 | -0.132 | -0.306 (active) | 0.05 | 0.014 | -0.013 | -0.075 | 0.024 | 0.032 | -0.011 | -0.147
CDK11B (UniProt P21127) | -0.079 | 0.214 | -0.109 | 0.071 | 0.038 | 0.029 | -0.064 | -0.063 | 0.114 | 0.028 | 0.087 | 0.047 | 0.028 | -0.072 | -0.07 | -0.01 | -0.107 | 0.004 | 0.005 | 0.094
CLPP (UniProt Q16740) | -0.002 | -0.004 | -0.003 | 0.007 | 0.041 | 0.015 | 0.008 | 0.023 | 0.003 | 0.001 | -0.03 | 0.035 | -0.045 | -0.056 | -0.023 | -0.015 | 0.017 | -0.035 | 0 | 0.081
CLCN3 (UniProt P51790) | -0.03 | 0.046 | 0.015 | 0.034 | -0.313 (active) | 0.014 | 0.009 | -0.107 | 0.02 | 0.053 | 0.036 | -0.095 | -0.037 | -0.015 | 0.013 | 0.065 | 0.011 | -0.018 | -0.051 | -0.213
CIZ1 (UniProt Q9ULV3) | -0.02 | -0.027 | -0.022 | 0.059 | 0.011 | -0.018 | -0.007 | -0.033 | 0.017 | 0.001 | 0.071 | -0.022 | 0.046 | 0.086 | -0.008 | 0.017 | -0.011 | -0.034 | 0.015 | -0.035
CELF2 isoform 3 (UniProt O95319) | 0.075 | 0.01 | 0.112 | -0.006 | -0.025 | 0.065 | 0.005 | -0.02 | -0.008 | 0.001 | 0.115 | -0.028 | 0.02 | 0.018 | -0.027 | 0.103 | 0.006 | -0.049 | -0.04 | 0.111

Source: the supplement of paper PMC10849652
